# Measurements as given in PubChem BioAssay AID1303 (The Scripps Research Institute Molecular Screening Center, 2008).
# The list shows a part of the results. Activity calls are given as the source filed them.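 Rule for the calls: active = inhibition above the mean of solvent-only control wells plus 3 SD of those wells (cut at about 15% in these data); inactive = the rest.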
# Experiment: NF-kB reporter inhibitors, TNF-alpha stimulated, counter-screen for STAT1 inhibitor project, cell-based, HEK293T, luciferase luminescence (AID 1303);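 note: 0% = DMSO with TNF-alpha and 100% = MG-132 control with TNF-alpha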
# Conditions: TNF-alpha induced, at 5.7 µM, hits give high values
row,Compound,inhibition
1,C[C@@H]1C[C@@H]2O[C@H]2/C=C\C=C\C(=O)Cc2c(Cl)c(O)cc(O)c2C(=O)O1,54.9% (active)
2,NS(=O)(=O)c1cccc(NC(=O)CSc2nc3ccccc3n2-c2ccccc2)c1,1.57% (inactive)
3,COC(=O)C1=CN(Cc2ccc(OC)c(OC)c2)C=C(C(=O)OC)C1c1cccs1,-1.6% (inactive)
4,COc1ccc(C2CC(c3cccs3)=NN2c2nc(C)c(C(C)=O)s2)cc1OC (stereo not given),1.4% (inactive)
5,Cc1ccc(C2=Nc3c(ccc4ccccc34)C(c3ccncc3)=NN2)cc1,4.77% (inactive)
6,O=C(CCl)N(Cc1cccc([N+](=O)[O-])c1)c1cccc(Cl)c1,37.9% (active)
7,COc1ccc(C(=O)Nc2ccccc2C(=O)N/N=C/c2ccccc2OC)cc1,10.2% (inactive)
8,CCOC(=O)N1CCN(C(=O)CSc2nnc(-c3c[nH]c4ccccc34)n2CCOC)CC1,3.03% (inactive)
9,CCOC(=O)C(=CNc1cccc(C)n1)C(=O)OCC,-2.27% (inactive)
10,CCOC(=O)N1CCN(C(=O)C2CCN(c3ncnc4c3sc3cccc(F)c34)CC2)CC1,20.1% (active)
